Reference: PubChem BioAssay (Tox21)
Results filed as inconclusive are left out. Activity calls are given as the source filed them. Calls come from the whole dose curve; as a rule, active = well fitted curve in the direction sought with a large enough effect in the repeat runs; inconclusive = weak or mixed curves; inactive = no such curve, though single readings can be large; an effect the other way counts as inactive or inconclusive.

Experiments:
[1] = A CellTox Green Cytotoxicity Assay to monitor cytotoxicity in HepG2 cells - 32 hour (AID 1224883); note: nearly all actives have a fitted effect of over 50% in size; note: potency is the fitted concentration of half-maximal effect
In short: (§1)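 Continuous culture of HepG2 cells with a membrane-impermeant DNA dye; rising fluorescence marks dead cells. Compound exposure lasted up to 40 h at 37 C, with reads every 8 h from 0 h.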

[2] = qHTS RealTime-Glo MT Cell Viability Assay in HepG2 cells - 16 hour (AID 1224885); note: nearly all actives have a fitted effect of over 50% in size
In short: (§2)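 Luminescence read-out: viable HepG2 cells reduce a prosubstrate to a NanoLuc substrate, giving a signal proportional to live cell number. Reads taken at 0, 8, 16, 24, 32 and 40 h of compound exposure at 37 C.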

[3] = qHTS RealTime-Glo MT Cell Viability Assay in HEK293 cells - 24 hour (AID 1224886); note: nearly all actives have a fitted effect of over 50% in size; note: potency is the fitted concentration of half-maximal effect
In short: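 Nonlytic real-time viability readout: viable cells convert prosubstrate to NanoLuc substrate, giving luminescence proportional to live cell number. HEK293, 600 cells/well, compound added after 5 h, continuous culture at 37 C.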

[4] = qHTS RealTime-Glo MT Cell Viability Assay in HEK293 cells - 8 hour (AID 1224887); note: nearly all actives have a fitted effect of over 50% in size; note: potency is the fitted concentration of half-maximal effect
In short: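 qHTS format; HEK293 cells with NanoLuc/prosubstrate reagent, 37 C/5% CO2 for 5 h pre-dosing; compounds 23 nL in DMSO; luminescence at each time point reflects viable cells.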

[5] = A CellTox Green Cytotoxicity Assay to monitor cytotoxicity in HEK293 cells - 16 hour (AID 1224888); note: nearly all actives have a fitted effect of over 35% in size
In short: (§3)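 Each value comes from one timepoint of a single continuous run in which HEK293 cells with CellTox Green were exposed to compound for up to 40 h at 37 C, dye fluorescence rising with cell death.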

[6] = A CellTox Green Cytotoxicity Assay to monitor cytotoxicity in HepG2 cells - 8 hour (AID 1224890); note: nearly all actives have a fitted effect of over 45% in size; note: potency is the fitted concentration of half-maximal effect
In short: as §1

[7] = qHTS assay to identify small molecule antagonists of the estrogen receptor alpha (ER-alpha) signaling pathway using the BG1 cell line in the presence of 0.1 nM 17-beta-estradiol - cell viability counter screen (AID 1259241); note: nearly all actives have a fitted effect of over 40% in size
In short: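 Cells were plated and left 24 hr, compounds in DMSO were pinned in, 17beta-estradiol was added to 0.1 nM final, and after 22 hr CellTiter-Fluor reagent was added for 30 min before fluorescence was read.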

[8] = qHTS assay to identify small molecule antagonists of the androgen receptor (AR) signaling pathway using the MDA cell line in the presence of 0.5 nM R1881 - cell viability counter screen (AID 1259242); note: nearly all actives have a fitted effect of over 45% in size; note: potency is the fitted concentration of half-maximal effect
In short: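 Fluorescence from CellTiter-Fluor, which reports protease activity of live cells, was read 30 min after reagent addition to MDA-kb2 cells that had been incubated 16 hr with compound and 0.5 nM R1881.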

[9] = A CellTox Green Cytotoxicity Assay to monitor cytotoxicity in HEK293 cells - 8 hour (AID 1224884); note: nearly all actives have a fitted effect of over 35% in size
In short: as §3

[10] = qHTS RealTime-Glo MT Cell Viability Assay in HepG2 cells - 0 hour (AID 1224889); note: nearly all actives have a fitted effect of over 50% in size; note: potency is the fitted concentration of half-maximal effect
In short: as §2

Measured: Potency

CCCCCCS
inactive: [1] | [2] | [3] | [4] | [5] | [6] | [7] | [8]

CN(Cc1cc(Br)cc(Br)c1N)C1CCCCC1
inactive: [9] | [7] | [8]
active: [1] 12 µM

CCCCOc1ccc(C(=O)CCN2CCCCC2)cc1
active: [1] 12 µM | [3] 23.9 µM | [6] 21.3 µM
inactive: [9] | [5] | [10] | [7]

CC(C)(C)c1cc(CCC(=O)NCCCCCCNC(=O)CCc2cc(C(C)(C)C)c(O)c(C(C)(C)C)c2)cc(C(C)(C)C)c1O
inactive: [1] | [9] | [5] | [10] | [7] | [8]

Cc1cc(C)c(C=O)c(C)c1
inactive: [1] | [2] | [3] | [4] | [5] | [10] | [7] | [8]

CN(C)c1ccc(N=NS(=O)(=O)O)cc1
inactive: [1] | [9] | [5] | [6]
active: [4] 34.5 µM | [8] 27.3 µM

CCc1c(C(=O)O)c(=O)cnn1-c1ccc(Cl)cc1
inactive: [1] | [2] | [3] | [4] | [5] | [10] | [6] | [7] | [8]

Clc1cccnc1
inactive: [1] | [2] | [3] | [4] | [5] | [10] | [6] | [7] | [8]

CCOCN(C(=O)CS(=O)(=O)O)c1c(C)cccc1CC
inactive: [1] | [2] | [3] | [4] | [5] | [6] | [7] | [8]

CCOCOCC
inactive: [1] | [2] | [3] | [4] | [5] | [6] | [7] | [8]

O=Nc1ccc(NO)cc1
inactive: [1] | [2] | [3] | [4] | [5] | [6] | [7] | [8]

O=C1NC2CCCCN2C12CCN(CCCN1c3ccccc3CCc3ccc(Cl)cc31)CC2 (stereo not drawn)
inactive: [9]
active: [1] 23.9 µM | [3] 8.49 µM | [4] 6.01 µM | [8] 26.6 µM

Cc1nc(Nc2ncc(C(=O)Nc3c(C)cccc3Cl)s2)cc(N2CCN(CCO)CC2)n1
active: [1] 26.8 µM | [3] 30.1 µM | [10] 23.9 µM
inactive: [9] | [5] | [6] | [8]

CC(C(O)c1ccccc1)N(C)CCOC(c1ccccc1)c1ccccc1 (stereo not drawn)
active: [1] 26.8 µM | [3] 21.3 µM | [8] 29.8 µM
inactive: [9] | [7]
